From PubChem BioAssay (NCATS)
Records with an inconclusive call do not appear. Calls of active or inactive are those of the source. The call rests on the fitted dose curve; in most records, active means well fitted cell-killing curve with a large enough effect; inconclusive means small, poorly fitted or top-dose-only effect, or effect the other way; inactive means flat fitted curve, though single readings scatter.

How the values were obtained:
Assay in all cases: Primary qHTS to identify gynecologic anti-cancer compounds using libraries of approved drugs and bioactive compounds (AID 1345084); further: nearly all actives have a fitted effect of over 55% in size
CASKI = conditions: Gynecologic cancer cell panel viability, ATPlite luminescence, 48 h; series mostly up to 57.5 µM
How it was run: (§1)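 Measured: luminescence after ATPlite addition (15 min, RT). Exposure: 48 h, 37 C, 5% CO2.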

Es-2 = conditions: Gynecologic cancer cell panel viability, ATPlite luminescence, 48 h; series mostly up to 57.5 µM
How it was run: as §1

HeLa = conditions: Gynecologic cancer cell panel viability, ATPlite luminescence, 48 h; series mostly up to 57.5 µM
How it was run: as §1

Hek293T = conditions: Gynecologic cancer cell panel viability, ATPlite luminescence, 48 h, control line for the selectivity index; series mostly up to 57.5 µM
How it was run: as §1

JEG-3 = conditions: Gynecologic cancer cell panel viability, ATPlite luminescence, 48 h; series mostly up to 57.5 µM
How it was run: as §1

OV90 = conditions: Gynecologic cancer cell panel viability, ATPlite luminescence, 48 h; series mostly up to 57.5 µM
How it was run: as §1

PA-1 = conditions: Gynecologic cancer cell panel viability, ATPlite luminescence, 48 h; series mostly up to 57.5 µM
How it was run: as §1

SKOV3 = conditions: Gynecologic cancer cell panel viability, ATPlite luminescence, 48 h; series mostly up to 57.5 µM
How it was run: as §1

Tov-21-G = conditions: Gynecologic cancer cell panel viability, ATPlite luminescence, 48 h; series mostly up to 57.5 µM
How it was run: as §1

Tov112D = conditions: Gynecologic cancer cell panel viability, ATPlite luminescence, 48 h; series mostly up to 57.5 µM
How it was run: as §1

Measured: Potency

Cn1c(=O)c2[nH]c(Br)nc2n(C)c1=O
inactive: CASKI | Es-2 | HeLa | Hek293T | JEG-3 | OV90 | PA-1 | SKOV3 | Tov-21-G | Tov112D

CC(=O)N[C@@H](CCC(=O)O)C(=O)O
inactive: CASKI | Es-2 | HeLa | Hek293T | JEG-3 | OV90 | PA-1 | SKOV3 | Tov-21-G | Tov112D

COc1ccc(CN(CCN(C)C)c2ncccn2)cc1
inactive: CASKI | Es-2 | HeLa | Hek293T | JEG-3 | OV90 | PA-1 | SKOV3 | Tov-21-G | Tov112D

O=C1c2cccc3c2[C@H](CCC3)CN1[C@@H]1CN2CCC1CC2
inactive: CASKI | Es-2 | HeLa | Hek293T | JEG-3 | OV90 | PA-1 | SKOV3 | Tov-21-G | Tov112D

CCNC(=O)/C=C/c1cccc(Br)c1
inactive: CASKI | Es-2 | HeLa | Hek293T | JEG-3 | OV90 | PA-1 | SKOV3 | Tov-21-G

CCCCC(CC)COC(=O)c1ccc(N(C)C)cc1 (centres undefined)
inactive: CASKI | Es-2 | HeLa | Hek293T | JEG-3 | OV90 | PA-1 | SKOV3 | Tov-21-G | Tov112D

FC(F)(F)C(F)(F)C(F)(F)C(F)(F)C(F)(F)C(F)(F)C(F)(F)C(F)(F)Br
inactive: CASKI | Es-2 | HeLa | Hek293T | JEG-3 | OV90 | PA-1 | SKOV3 | Tov-21-G | Tov112D

c1ccc(-c2nc[nH]c2-c2ccccc2)cc1
inactive: CASKI | Es-2 | HeLa | Hek293T | JEG-3 | OV90 | PA-1 | SKOV3 | Tov-21-G | Tov112D

CCOC(=O)c1ccc(N)cc1
inactive: CASKI | Es-2 | HeLa | Hek293T | JEG-3 | OV90 | PA-1 | SKOV3 | Tov-21-G | Tov112D

FC1(F)C(F)(F)C(F)(F)C2(F)C(F)(F)C(F)(F)C(F)(F)C(F)(F)C2(F)C1(F)F (centres undefined)
inactive: CASKI | Es-2 | HeLa | Hek293T | JEG-3 | OV90 | PA-1 | SKOV3 | Tov-21-G | Tov112D

CC(=O)O[C@H]1C[C@@H]2CC[C@@H]3[C@H](CC[C@@]4(C)[C@H]3C[C@H]([N+]3(C)CCCCC3)[C@@H]4OC(C)=O)[C@@]2(C)C[C@@H]1N1CCCCC1
inactive: CASKI | Es-2 | HeLa | Hek293T | JEG-3 | OV90 | PA-1 | SKOV3 | Tov-21-G | Tov112D

CC(=O)Oc1ccc(C)cc1
inactive: CASKI | Es-2 | HeLa | Hek293T | JEG-3 | OV90 | PA-1 | SKOV3 | Tov-21-G | Tov112D

C[C@@H](O)[C@H]1C(=O)N2C(C(=O)O)=C(S[C@@H]3CN[C@H](CNS(N)(=O)=O)C3)[C@H](C)[C@H]12
inactive: CASKI | Es-2 | HeLa | Hek293T | JEG-3 | OV90 | PA-1 | SKOV3 | Tov-21-G | Tov112D

CCCCCCCCOc1ccc(C(=O)c2ccccc2)c(O)c1
inactive: CASKI | Es-2 | HeLa | Hek293T | JEG-3 | OV90 | PA-1 | SKOV3 | Tov-21-G | Tov112D

OC(C#CCN1CCCC1)(c1ccccc1)c1ccccc1
inactive: CASKI | Es-2 | HeLa | Hek293T | JEG-3 | OV90 | PA-1 | SKOV3 | Tov-21-G | Tov112D

CC(C)Nc1cccnc1N1CCN(C(=O)c2cc3cc(NS(C)(=O)=O)ccc3[nH]2)CC1
inactive: CASKI | Es-2 | HeLa | Hek293T | JEG-3 | OV90 | PA-1 | SKOV3 | Tov-21-G | Tov112D

COc1ccc(C(=O)c2ccccc2O)c(O)c1
inactive: CASKI | Es-2 | HeLa | Hek293T | JEG-3 | OV90 | PA-1 | SKOV3 | Tov-21-G | Tov112D

CO[C@]12C[C@@H](COC(=O)c3cncc(Br)c3)CN(C)[C@@H]1Cc1cn(C)c3cccc2c13
inactive: CASKI | Es-2 | HeLa | Hek293T | JEG-3 | OV90 | PA-1 | SKOV3 | Tov-21-G | Tov112D

Cc1cccc(C)c1NC(=O)CN1CCCC1
inactive: CASKI | Es-2 | HeLa | Hek293T | JEG-3 | OV90 | PA-1 | SKOV3 | Tov-21-G | Tov112D

C=C1c2cccc(O)c2C(O)=C2C(=O)[C@]3(O)C(O)=C(C(N)=O)C(=O)[C@@H](N(C)C)[C@@H]3[C@@H](O)[C@H]12
inactive: CASKI | Es-2 | HeLa | Hek293T | JEG-3 | OV90 | PA-1 | SKOV3 | Tov-21-G | Tov112D

Nc1nc(-c2ccccc2)c(Br)c(=O)[nH]1
inactive: CASKI | Es-2 | HeLa | Hek293T | JEG-3 | OV90 | PA-1 | SKOV3 | Tov-21-G | Tov112D
